PubChem BioAssay AID1964107 (National Center for Advancing Translational Sciences (NCATS), 2024)
Among all 31,000 compounds or so, about 360 (1.2%) were called active. Another 8% or so got no clear call; they are omitted. The sample as a whole holds a higher share of actives than the screen did. Values without a mark were called inactive. Calls come from the whole dose curve.
% is set by controls: 0 for no effect and ±100 for the full control effect; potency is the fitted concentration of half-maximal effect.
Note: nearly all actives have a fitted effect of over 60% in size.

What follows are compounds tested against Polyprotein P1234 (Chikungunya virus (strain S27-African prototype)) (UniProt Q8JUX6) (assay: Primary qHTS for inhibitors of NSP2Pro chikungunya virus (CHIKV)). Settings: FRET peptide cleavage, fluorescence 1 h; series mostly up to 24.9 µM; activity change, negative = inhibition: at the top concentration.
Sequence of Polyprotein P1234 (Chikungunya virus (strain S27-African prototype)) (Q8JUX6 whole entry, looked up): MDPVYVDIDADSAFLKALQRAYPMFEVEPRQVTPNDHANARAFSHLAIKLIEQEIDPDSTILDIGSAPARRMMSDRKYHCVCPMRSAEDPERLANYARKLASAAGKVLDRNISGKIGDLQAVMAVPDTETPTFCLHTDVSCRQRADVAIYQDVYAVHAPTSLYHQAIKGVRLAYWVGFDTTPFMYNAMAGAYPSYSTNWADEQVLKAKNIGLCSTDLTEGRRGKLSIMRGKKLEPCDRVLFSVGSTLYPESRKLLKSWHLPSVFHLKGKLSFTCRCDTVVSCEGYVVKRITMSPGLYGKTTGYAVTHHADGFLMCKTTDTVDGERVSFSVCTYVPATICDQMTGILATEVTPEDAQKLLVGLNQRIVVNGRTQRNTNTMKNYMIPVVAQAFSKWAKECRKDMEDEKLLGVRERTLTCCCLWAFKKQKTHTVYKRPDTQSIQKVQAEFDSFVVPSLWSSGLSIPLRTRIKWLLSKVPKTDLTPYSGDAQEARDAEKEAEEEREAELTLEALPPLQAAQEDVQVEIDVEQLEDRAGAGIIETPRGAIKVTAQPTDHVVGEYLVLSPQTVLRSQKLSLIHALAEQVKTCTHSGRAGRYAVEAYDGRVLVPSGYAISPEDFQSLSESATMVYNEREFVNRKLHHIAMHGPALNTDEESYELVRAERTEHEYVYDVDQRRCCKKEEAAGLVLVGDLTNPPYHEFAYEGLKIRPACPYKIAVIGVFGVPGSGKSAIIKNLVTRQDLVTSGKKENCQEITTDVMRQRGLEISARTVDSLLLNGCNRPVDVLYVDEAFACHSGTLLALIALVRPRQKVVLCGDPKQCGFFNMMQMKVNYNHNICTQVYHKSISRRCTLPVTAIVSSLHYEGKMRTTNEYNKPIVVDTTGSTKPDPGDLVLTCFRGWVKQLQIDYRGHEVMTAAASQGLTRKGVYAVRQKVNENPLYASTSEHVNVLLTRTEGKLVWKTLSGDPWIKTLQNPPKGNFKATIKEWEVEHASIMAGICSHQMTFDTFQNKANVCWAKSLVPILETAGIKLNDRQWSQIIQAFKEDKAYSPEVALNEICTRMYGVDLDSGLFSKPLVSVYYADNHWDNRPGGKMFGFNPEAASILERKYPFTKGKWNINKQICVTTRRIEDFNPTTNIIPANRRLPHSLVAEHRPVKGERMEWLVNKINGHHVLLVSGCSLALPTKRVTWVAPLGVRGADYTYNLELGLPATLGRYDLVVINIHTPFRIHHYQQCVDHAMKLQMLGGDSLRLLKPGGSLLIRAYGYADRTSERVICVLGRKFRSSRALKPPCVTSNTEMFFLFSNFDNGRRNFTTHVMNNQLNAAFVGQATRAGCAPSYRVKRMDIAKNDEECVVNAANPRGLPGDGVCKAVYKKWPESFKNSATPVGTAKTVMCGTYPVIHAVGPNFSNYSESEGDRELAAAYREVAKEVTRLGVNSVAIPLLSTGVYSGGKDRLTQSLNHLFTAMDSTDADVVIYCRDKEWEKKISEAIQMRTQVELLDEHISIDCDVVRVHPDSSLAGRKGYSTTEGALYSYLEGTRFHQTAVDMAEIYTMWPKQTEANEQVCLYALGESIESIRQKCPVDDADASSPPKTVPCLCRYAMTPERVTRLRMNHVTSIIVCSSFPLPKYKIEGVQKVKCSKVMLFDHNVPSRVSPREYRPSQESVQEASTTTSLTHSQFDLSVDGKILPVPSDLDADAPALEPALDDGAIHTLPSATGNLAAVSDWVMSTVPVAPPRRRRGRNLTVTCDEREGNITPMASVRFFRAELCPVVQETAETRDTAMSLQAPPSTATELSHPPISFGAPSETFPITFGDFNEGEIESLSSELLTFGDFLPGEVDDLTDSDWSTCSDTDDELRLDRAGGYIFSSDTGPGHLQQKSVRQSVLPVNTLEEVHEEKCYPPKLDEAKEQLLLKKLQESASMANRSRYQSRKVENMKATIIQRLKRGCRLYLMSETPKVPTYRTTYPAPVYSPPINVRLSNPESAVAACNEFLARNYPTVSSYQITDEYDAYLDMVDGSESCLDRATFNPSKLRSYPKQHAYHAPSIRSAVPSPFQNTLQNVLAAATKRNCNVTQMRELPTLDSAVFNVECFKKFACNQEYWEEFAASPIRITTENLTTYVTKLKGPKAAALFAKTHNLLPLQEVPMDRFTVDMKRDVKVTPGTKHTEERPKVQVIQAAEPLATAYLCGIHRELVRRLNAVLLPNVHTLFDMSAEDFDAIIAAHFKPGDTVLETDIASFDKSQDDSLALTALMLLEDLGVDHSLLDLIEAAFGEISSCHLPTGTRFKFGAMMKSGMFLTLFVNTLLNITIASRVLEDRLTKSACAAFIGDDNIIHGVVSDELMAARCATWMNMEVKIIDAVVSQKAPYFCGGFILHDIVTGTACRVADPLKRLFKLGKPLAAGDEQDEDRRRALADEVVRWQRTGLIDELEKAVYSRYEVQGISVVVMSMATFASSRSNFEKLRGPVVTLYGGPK
Excerpt: PI: Natalia J. Martinez Ph.D. National Center for Advancing Translational Sciences (NCATS), National Institute of Health (NIH), Rockville, Maryland Chikungunya virus (CHIKV) is a mosquito-borne RNA virus that has emerged as one of the most important global arboviral threats in the last decade. Although the first CHIKV vaccine has recently been FDA approved for use in healthy adults at increased risk, to date, there are no available antiviral drugs for CHIKV infection. CHIKV nsP2 protease plays a crucial role in the processing of the viral polypeptide precursor to release enzymes required for viral replication, thus making it a promising drug target for antiviral discovery. Here, we established a high-throughput pipeline to identify small molecule inhibitors of nsP2 proteolytic activity. The pipeline is composed of a suite of 1,536-well in vitro assays to support quantitative high-throughput (qHTS) screening campaigns. Specifically, we developed a fluorescence resonance energy transfer (FRET)-based assay using a fluorogenic peptide substrate encompassing an endogenous cleavage site and purified recombinant protease domain (nsP2pro). Using this assay, we interrogated ~37,000 small molecules, including those in drug repurposing libraries as well as chemically diverse and medicinal chemistry-friendly compounds. Hits were selected for follow-up validation against full-length nsP2 and an additional peptide. FRET-based 1,536-well assays for papain, hepatitis C virus NS3-4A, and human furin proteases were implemented to characterize compound selectivity. […] Novel compounds were identified to be potential nsP2 inhibitors and molecular docking analyses were performed to explain the binding mode of selected hits. In vitro antiviral activity was evaluated for a subset of compounds using a high-throughput CHIKV infection assay. To our knowledge, the pipeline presented here is unprecedented for CHIKV antiviral discovery research.
PROTOCOL TABLE (as described by Inglese J, Shamu CE and Guy RK. 2007) SEQUENCE No. (e.g., 1, 2, 3, etc.); […] (e.g., Cells, Incubation, Reagent, etc.); VALUE; DESCRIPTION. 1; Control / Compound; 20 nL; Echo 655 acoustic dispenser, Greiner 1536-well solid bottom black plate. 2; Enzyme; 4 uL; BioRAPTR FRD liquid dispenser (Beckman Coulter). 3; Incubation; 15 min; room temperature. 4; Reagent; 4 uL; 2.5 uM Peptide 2 substrate. 5; Incubation; 1 hr; room temperature. 6; Detection; Fluorescence; WiewLux microplate reader (PerkinElmer), 525 nm excitation, 598/25 nm emission. NOTES (numbers refer to sequence numbers above). 1. Briefly, 20 nL DMSO, positive control ZnAc (20nM final concentration), and test compounds were transferred into a 1,536-well solid bottom black plate (789176-F, Greiner One) via Echo 655 acoustic dispenser (Beckman Coulter). For primary screens, compounds were tested at 7 concentrations, 1:3 dilution points ranging from 25 uM to 34 nM. Follow-up confirmatory screens were carried out at 11 concentrations, 1:3 dilution points from 25 uM to 0.42 nM. 2. Four uL nsP2pro enzyme mix (150 nM final concentration) in 10 mM Tris-HCl pH 8.0 with 0.01% Tween 20 assay buffer was dispensed into the plate using a BioRAPTR FRD liquid dispenser (Beckman Coulter). 3. The plate was incubated at room temperature (protected from light) for 15 min 4. Four microliter of peptide 2 substrate (2.5 uM final concentration) in assay buffer was added to the plate. 5. After 1 hour, plates were immediately read on a ViewLux high-throughput CCD imager (Exposure = 10 sec, Gain = High, Speed = Slow, Binning = 2X). The above assay was also incorporated in the NCATS HTS facility41, which allowed for robotic liquid and compound dispensing, microplate handling, and fluorescence reading.. REFERENCE: Inglese J, Shamu CE and Guy RK, Reporting data from high throughput screening of small molecule libraries, Nature Chemical Biology, 2007, 3(8): 438-441. doi.org/10.1038/nchembio0807-438.
`COC([CH2][Hg])CNC(=O)c1ccccc1OCC(=O)O` (configuration not stated) was tested, and the Potency was 1.49 µM (active). For `Cc1nc(CNC(=O)[C@H]2CCC[C@@H](O)C2)nc2c1CCCC2`, the “outcome” value was “inactive”. With `Cc1cc(C)nc(NS(=O)(=O)c2ccc(NC(=O)c3cc(=O)c4ccc(C)c(C)c4o3)cc2)n1` the “activity change, negative = inhibition” value was -9.45%. In the case of `CC(C)Nc1ncc(C(=O)NC2CCCN(CCc3ccccc3)C2)cn1` (configuration not stated), the “outcome” value is reported as “inactive”. With `O=C(NCc1ccc(Cl)cc1)c1cc(-c2ccc[nH]2)n[nH]1` the Potency was 8.91 µM (active). For `CCOc1ccc(NC(=O)Cn2nc3n(c2=O)CCN(Cc2ccccc2C)C3=O)cc1`, the “activity change, negative = inhibition” value was -3.88%. In the case of `CCCNC(=O)C(CC)n1nc(CC)n2c(cc3oc(C)cc32)c1=O` (configuration not stated), the “outcome” value is reported as “inactive”. For `COc1ccc(C2CC(=O)N(Cc3ccccc3C)c3c2c(C)nn3-c2nc(C)cc(C)n2)c(OC)c1` (configuration not stated), the “activity change, negative = inhibition” value was -7.48%. Work on `CCC(C)C(=O)O[C@H]1[C@@H](OC(=O)c2ccoc2)C[C@](C)(O)[C@]23OC(C)(C)[C@H](C[C@H](OC(=O)c4ccoc4)[C@]12COC(C)=O)[C@H]3OC(C)=O` (some centres not stated) yielded an activity change, negative = inhibition of -3.85% [at 10 µM]. In the case of `CCOC(=O)c1ccc(NC(=O)C2CC(=O)N(c3ccc(C(C)C)cc3)C2)cc1` (configuration not stated), the “outcome” value is reported as “inactive”. In the case of `Cc1nn(C(C)C(=O)NCCc2ccccc2)c(=O)c2c1sc1ccccc12` (configuration not stated), the “activity change, negative = inhibition” value is reported as -15.8%. In the case of `CCOc1ccc(N(CC)C(=O)C2CCN(S(=O)(=O)c3cccc4nonc34)CC2)cc1`, the “activity change, negative = inhibition” value is reported as -21.2%. For `CCCN=C1S/C(=C\c2ccc(OC[C@H](O)CO)c(Cl)c2)C(=O)N1c1ccccc1C`, the “activity change, negative = inhibition” value was -11.9%. With `Cn1c(C(=O)N2CCC(C(=O)N3CCN(c4ccccc4)CC3)CC2)cc2sccc21` the “activity change, negative = inhibition” value was 3.22%. With `O=[S+]([O-])(c1ccc2c(c1)OCCO2)N1CCN([S+](=O)([O-])c2c(Cl)cc(Cl)cc2Br)CC1` the “activity change, negative = inhibition” value was -5.69%. `CCc1noc(-c2cn(C3CCN(C(=O)C4(c5ccccc5)CC4)C3)nn2)n1` (configuration not stated) was tested, and the “outcome” value was “inactive”. In the case of `Cc1cnc(C(=O)N[C@H]2CCCCC/C=C\[C@@H]3C[C@@]3(C(=O)NS(=O)(=O)C3CC3)NC(=O)[C@@H]3C[C@@H](Oc4nc5ccccc5c5ccccc45)CN3C2=O)cn1`, the “outcome” value is reported as “inactive”. `FC(F)(F)c1cccc(N2CCN(C(=S)Nc3ccncc3)CC2)c1` was tested, and the “activity change, negative = inhibition” value was 0.924%. With `CC(=O)N1Cc2ccccc2CC2(CCN(Cc3ccc(O)cc3)CC2)C1` the “activity change, negative = inhibition” value was -17.4%. In the case of `NC(=O)c1noc([C@H](CCCC2CCCCC2)CC(=O)NO)n1`, the “activity change, negative = inhibition” value is reported as -15.7%. For `Cc1nn(Cc2ccccc2Cl)c(C)c1CN(C)CC(O)COc1ccc(Cl)cc1` (configuration not stated), the “activity change, negative = inhibition” value was 0.58%. With `C[C@@H]1[C@H](O)[C@@H]2OC(=O)C3=C2[C@H](CCC3)[C@@]12C[C@@H](c1ccoc1)OC2=O` the Potency was 5.44 µM (active). With `COc1cc(OC)c(C(CC(=O)N2CC(C)CC(C)C2)c2ccc3c(c2)OCO3)c(OC)c1` (configuration not stated) the “activity change, negative = inhibition” value was -1.01% [at 39.2 µM]. For `COc1ccc(N2Cc3cccc(C(=O)O)c3C2=O)cc1OC`, the “activity change, negative = inhibition” value was -3.96%. In the case of `CC(C)Sc1oc(-c2cccs2)nc1S(=O)(=O)c1ccc(Cl)cc1`, the “activity change, negative = inhibition” value is reported as -23.7%. With `Cc1ccc(NC(=O)CCCn2c(=O)c3cccn3c3ccccc32)cc1Cl` the “activity change, negative = inhibition” value was -22%. For `CCC(=O)N1N=C(c2ccc(OC)cc2)CC1c1cn(-c2ccccc2)nc1-c1cccs1` (configuration not stated), the “activity change, negative = inhibition” value was -18.6%. For `Cc1cc(F)ccc1NC(=O)CCC1CCCN(C(=O)c2ccc(Cl)s2)C1` (configuration not stated), the “activity change, negative = inhibition” value was -2.75%. With `O=C(Nc1ncc(Cc2ccc(C(F)(F)F)cc2)s1)c1ccc(-c2ccc([N+](=O)[O-])cc2)o1` the “activity change, negative = inhibition” value was -11.4%. With `CC1=C(C(=O)N2CCN(c3cccc(C(F)(F)F)c3)CC2)C2(CCCCC2)OC1=O` the “activity change, negative = inhibition” value was -21.5%. `CCOc1ccc(CCNC(=O)C2=C(C)C(=O)OC23CCC(C)CC3)cc1OCC` (configuration not stated) was tested, and the “activity change, negative = inhibition” value was -4.16%. With `CC12CCC(O)CC1=CCC1C2CCC2(C)C(c3cccnc3)=CCC12` (configuration not stated) the “activity change, negative = inhibition” value was -16.8% [at 10 µM]. For `CCC(=O)N1CCc2cc(S(=O)(=O)NC(Cc3ccccc3)C(=O)NCc3ccc(C)cc3)ccc21` (configuration not stated), the “activity change, negative = inhibition” value was -26.4%. `COc1ccc(CCNC(=O)C(=O)NCC(c2ccco2)S(=O)(=O)c2cccs2)cc1OC` (configuration not stated) was tested, and the “activity change, negative = inhibition” value was -13.2%. For `CCOC(=O)c1cc2c(=O)n3ccccc3nc2n(CCCOC)c1=NC(=O)C(C)Oc1ccccc1` (configuration not stated), the “activity change, negative = inhibition” value was -15%. In the case of `COc1cccc(-c2cc(C(=O)N3CCN(c4ncccn4)CC3)c3cnn(C)c3n2)c1`, the “outcome” value is reported as “inactive”. For `O=C(CC1N=C2c3ccccc3N=C(SCc3cccc(Cl)c3)N2C1=O)NCc1ccc2c(c1)OCO2` (configuration not stated), the “activity change, negative = inhibition” value was -20.2%. In the case of `O=C(Nc1ccccc1-c1cn2c(CN3CCNCC3)csc2n1)c1ccc2ccccc2n1`, the “activity change, negative = inhibition” value is reported as 17.2%. For `COc1ccccc1CC(=O)N1CCc2c(nc3cc(-c4ccccc4Cl)[nH]n3c2=O)C1`, the “outcome” value was “inactive”. In the case of `CC(C)Oc1cccc(-c2cnc(N3CCC(C(N)=O)CC3)s2)c1`, the “activity change, negative = inhibition” value is reported as 0.0009%. `COc1ccc(C(=O)Nc2cccc(C(=O)OCc3cc(=O)n4c5c(sc4n3)CCCC5)c2)cc1` was tested, and the “activity change, negative = inhibition” value was -10.2%. With `O=C(Nc1cc(-c2ccccc2)nn1-c1ccccc1F)c1ccc([N+](=O)[O-])cc1` the “outcome” value was “inactive”. For `CCCC12CN3CC(CCC)(CN(C1)C3c1c[nH]c3ccc(OC)cc13)C2=O` (configuration not stated), the “activity change, negative = inhibition” value was 8.29%. For `O=C(CSc1nccn1Cc1ccc(Cl)cc1)NCc1ccccc1`, the “activity change, negative = inhibition” value was -0.86%. `O=C(O)c1ccc(CSc2nc3cccnc3n2Cc2cccc(F)c2)cc1` was tested, and the “activity change, negative = inhibition” value was -15.8%. With `O=C(CN1CCOC1=O)N1CCn2nc(C(O)Cc3ccccc3)cc2C1` (configuration not stated) the “activity change, negative = inhibition” value was -4.53%. In the case of `C/C(=C\CC[C@@H](C)[C@H]1CC(O)[C@@]2(C)C3CC[C@H]4C(C)(C)[C@@H](OC5OCC(O)C(O)C5OC5OC(CO)C(O)C(O)C5O)CC[C@@]45C[C@@]35CC(O)[C@]12C)C(=O)O` (some centres not stated), the “activity change, negative = inhibition” value is reported as -6.9% [at 10 µM].
